Records with an inconclusive call do not appear. Activity calls are given as the source filed them. Unless noted, calls follow the shape of the full dose curve.

The target of assay [1] is Bile acid receptor (Homo sapiens) (UniProt Q96RI1). The experiment in a line: qHTS assay for small molecule agonists of farnesoid X receptor signaling (AID 588527).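 Also: 0% = vehicle basal and 100% = reference agonist.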 The note with it: HEK293T FXR-UAS-bla, beta-lactamase ratio, 16 h; activation: stronger effect = higher value. A digest of the protocol:
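Read-out: beta-lactamase reporter fluorescence with CCF4 substrate in GeneBLAzer FXR-UAS-bla HEK293T cells, after 16 h compound exposure at 37 C. Response scaled between DMSO basal (0%) and chenodeoxycholic acid at 100 uM (100%).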
(Quantitative high-throughput screening tests each substance at several concentrations.)

Assay [2] deals with Peroxisome proliferator-activated receptor delta (Homo sapiens) (UniProt Q03181). The experiment in a line: qHTS assay for small molecule agonists of peroxisome proliferator-activated receptor delta signaling (AID 588534).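 Also: 0% = DMSO basal wells and 100% = positive control agonist at 10 µM.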 The procedure, abridged: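 Fluorescence from CCF4 substrate cleavage by beta-lactamase reporter, read 2 hrs at RT, measured agonist activity. Compounds were tested with 18 hrs exposure at 37 C. Concentration-response data fitted to Hill equation.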
Chain of Peroxisome proliferator-activated receptor delta (Homo sapiens) (Q03181 whole entry, looked up): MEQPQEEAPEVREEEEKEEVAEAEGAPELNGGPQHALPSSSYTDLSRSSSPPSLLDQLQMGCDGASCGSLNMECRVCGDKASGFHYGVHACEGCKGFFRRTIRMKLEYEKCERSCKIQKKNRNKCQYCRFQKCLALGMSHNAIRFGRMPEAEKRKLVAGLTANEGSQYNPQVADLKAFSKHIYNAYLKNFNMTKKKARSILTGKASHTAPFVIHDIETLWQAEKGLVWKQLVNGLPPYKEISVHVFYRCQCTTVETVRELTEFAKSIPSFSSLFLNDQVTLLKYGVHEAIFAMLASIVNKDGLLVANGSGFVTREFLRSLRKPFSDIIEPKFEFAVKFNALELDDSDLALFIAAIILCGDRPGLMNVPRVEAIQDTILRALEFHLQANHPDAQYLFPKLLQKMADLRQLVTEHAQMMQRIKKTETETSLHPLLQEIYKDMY

Assay [3] can be described thus: qHTS for Inhibitors of the Functional Ribonucleoprotein Complex (vRNP) of Lassa (LASV) Arenavirus: LASV Primary Screen - GLuc reporter signal (AID 1347082; calls by dose curve; tested in HEK293 reporter line; also: % is scaled to controls: 0 for no effect and ±100 for the full control effect; nearly all actives have a fitted effect of over 60% in size).
Assay [4] is described as follows: qHTS for Inhibitors of the Functional Ribonucleoprotein Complex (vRNP) of Lassa (LASV) Arenavirus: Viability assay - alamar blue signal for LASV Primary Screen (AID 1347083; calls by dose curve; tested in HEK293 reporter line; also: % is scaled to controls: 0 for no effect and ±100 for the full control effect; nearly all actives have a fitted effect of over 80% in size).
A short description of assay [5]: qHTS for Inhibitors of the Functional Ribonucleoprotein Complex (vRNP) of Lymphocytic Choriomeningitis Arenaviruses (LCMV): Viability assay - alamar blue signal for LCMV Primary Screen (AID 1347085; calls by dose curve; tested in HEK293 reporter line; also: % is scaled to controls: 0 for no effect and ±100 for the full control effect; nearly all actives have a fitted effect of over 80% in size).
Assay [6] concerns the target Nucleoprotein (Lymphocytic choriomeningitis virus (strain Armstrong)) (UniProt P09992). The experiment in a line: qHTS for Inhibitors of the Functional Ribonucleoprotein Complex (vRNP) of Lymphocytic Choriomeningitis Arenaviruses (LCMV): LCMV Primary Screen - GLuc reporter signal (AID 1347086). Also: % is scaled to controls: 0 for no effect and ±100 for the full control effect; nearly all actives have a fitted effect of over 70% in size.
The nature of assay [7]: Cytotoxicity counterscreen for inhibitors of SARS-CoV-2 cell entry (AID 1645845). Also: nearly all actives have a fitted effect of over 50% in size. A digest of the protocol:
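48 h compound treatment (after 1 h preincubation), HEK293-ACE2 cells, 37 C/5% CO2; ATP luminescence endpoint; normalized to cell wells and media blanks.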
A general note: A counterscreen serves to expose hits that act by an unwanted route or on another target.

Assay [8] in a line: Primary qHTS to identify inhibitors of SARS-CoV-2 cell entry (AID 1645846). Also: nearly all actives have a fitted effect of over 45% in size. The note with it: activity change, negative = inhibition: at 57.1 µM (top of the series) unless noted. The procedure, abridged:
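Inhibition of spike-mediated entry was scored in human ACE2-transfected Expi293F cells. Particles were MLV-pseudotyped with Wuhan-Hu-1 S carrying a 19-aa C-terminal deletion; signal was luciferase after two days, scaled between spike PP and fusion-protein-free PP.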

The test system of the next assay is CRL-7250. The experiment in a line: qHTS assay to identify novel small-molecules to repurpose for Merkel cell carcinoma treatment (AID 1296009; active = well fitted curve in the direction sought with a large enough effect; an effect the other way counts as inactive or inconclusive; also: nearly all actives have a fitted effect of over 60% in size). To be noted: MCC and control cell lines, CellTiter-Glo viability, 72 h; series mostly up to 92 µM. A digest of the protocol:
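72 hr, 37 degree celsius; NPC 8-pt / MIPE 11-pt dose response; compound pinned in DMSO; CellTiter-Glo, 10 min RT, luminescence; normalized to no-cell and DMSO controls.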

A short description of assay [9]: qHTS profiling of the MIPE4 collection as inhibitors of Plasmodium falciparum (3D7) proliferation (AID 743344; call rule not given here;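 also: scaled between DMSO vehicle wells and 0.29 µM artemisinin as full inhibition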). The note with it: P. falciparum 3D7 in erythrocytes, SYBR Green DNA fluorescence, 72 h; at 28.5 µM (top of the series) unless noted. The procedure, abridged:
(§1)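 Erythrocytes infected with P. falciparum (0.3% parasitemia, 2.5% hematocrit) incubated with compounds 72 h at 37 C, 5% CO2. Lysis with saponin/Triton buffer containing SYBR Green I, overnight at room temperature in the dark; DNA fluorescence (485/535 nm) normalised to 0.29 uM artemisinin and DMSO.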

A short description of assay [10]: qHTS profiling of the MIPE4 collection as inhibitors of Plasmodium falciparum (DD2) proliferation (AID 743345; call rule not given here). To be noted: P. falciparum Dd2 in erythrocytes, SYBR Green DNA, 72 h; at 28.5 µM (top of the series) unless noted. A digest of the protocol:
as §1

Assay [11] can be described thus: qHTS profiling of the MIPE4 collection as inhibitors of Plasmodium falciparum (DD2) proliferation (Rep 2) (AID 743346; call rule not given here). To be noted: P. falciparum Dd2 in erythrocytes, SYBR Green DNA, 72 h; at 28.5 µM (top of the series) unless noted. The procedure, abridged: as §1
Assay [12] is described as follows: VSVG counterscreen qHTS to identify inhibitors of SARS-CoV-2 cell entry (AID 1645847). Also: potency is read from the fitted curve at half-maximal effect; nearly all actives have a fitted effect of over 65% in size. The procedure, abridged:
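Luminescence from a luciferase reporter, normalised to bald particle and VSV-G pseudotyped particle wells, is the read-out. Cells are HEK293 expressing human ACE2, exposed to compound 1 h before a 48 h particle infection at 37 °C.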

Assay [13] concerns the target Alpha-galactosidase (Coffea arabica) (UniProt Q42656). The experiment in a line: Counterscreen for Glucocerebrosidase Inhibitors: qHTS Assay for Coffee Bean alpha-Galactosidase at pH 4.5 (AID 957; active = well fitted curve in the direction sought with a large enough effect; an effect the other way counts as inactive or inconclusive;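 also: plate controls were enzyme alone for no effect and no enzyme for full effect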). The procedure, abridged:
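Coffee bean alpha-galactosidase 2 nM, substrate 4-MU-alpha-Gal 80 uM, pH 4.5 citrate/Tween-20, 20 min RT. Cpd titration 0.7 nM–77 uM. Stop pH 10, fluorescence 365/440 nm; Hill-equation AC50.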

For assay [14] the target is unchanged. The experiment in a line: Counterscreen for Glucocerebrosidase Inhibitors: qHTS Assay for Coffee Bean alpha-Galactosidase at pH 5.9 (AID 998; active = well fitted curve in the direction sought with a large enough effect; an effect the other way counts as inactive or inconclusive;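 also: plate controls were uninhibited enzyme for no effect and no-enzyme basal signal for full effect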). A digest of the protocol:
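Compounds were titrated from 0.7 nM to 77 uM against green coffee bean alpha-galactosidase (2 nM) using 80 uM fluorogenic 4-methylumbelliferyl substrate. After 20 min at room temperature, reactions were stopped at pH 10 and read by fluorescence.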

A short description of assay [15]: Validation screen for inhibitors of Lassa infection (AID 463096). Also: % is scaled to controls: 0 for no effect and ±100 for the full control effect.
Assay [16] is described as follows: Inducers of the Endoplasmic Reticulum Stress Response (ERSR) in human glioma: Validation (AID 504836; active = well fitted curve in the direction sought with a large enough effect; an effect the other way counts as inactive or inconclusive; also: 0% is about no effect). A digest of the protocol:
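ERSR induction read as luciferase luminescence (Bright-Glo, 10 min at room temperature) in stably transfected human U87-MG glioma cells exposed to compounds for 16 h, using GRP78 as sensor.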

Chain of Nucleoprotein (Lymphocytic choriomeningitis virus (strain Armstrong)) (P09992 whole entry, looked up): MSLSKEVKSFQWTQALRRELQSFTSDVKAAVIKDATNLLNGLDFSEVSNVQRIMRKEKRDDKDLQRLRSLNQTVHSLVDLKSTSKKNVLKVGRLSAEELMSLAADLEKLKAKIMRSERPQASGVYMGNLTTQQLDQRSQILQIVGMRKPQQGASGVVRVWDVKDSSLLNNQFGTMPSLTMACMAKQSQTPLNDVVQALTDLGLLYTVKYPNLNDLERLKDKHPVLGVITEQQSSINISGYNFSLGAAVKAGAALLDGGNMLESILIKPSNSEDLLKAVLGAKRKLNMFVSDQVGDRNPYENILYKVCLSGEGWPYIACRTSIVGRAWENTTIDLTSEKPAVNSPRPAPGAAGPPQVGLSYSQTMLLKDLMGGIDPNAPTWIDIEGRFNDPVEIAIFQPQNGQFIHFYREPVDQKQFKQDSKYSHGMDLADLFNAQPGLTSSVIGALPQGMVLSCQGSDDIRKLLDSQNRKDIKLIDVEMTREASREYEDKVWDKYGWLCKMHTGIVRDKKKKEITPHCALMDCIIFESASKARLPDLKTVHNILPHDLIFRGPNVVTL
Chain of Alpha-galactosidase (Coffea arabica) (Q42656 whole entry, looked up): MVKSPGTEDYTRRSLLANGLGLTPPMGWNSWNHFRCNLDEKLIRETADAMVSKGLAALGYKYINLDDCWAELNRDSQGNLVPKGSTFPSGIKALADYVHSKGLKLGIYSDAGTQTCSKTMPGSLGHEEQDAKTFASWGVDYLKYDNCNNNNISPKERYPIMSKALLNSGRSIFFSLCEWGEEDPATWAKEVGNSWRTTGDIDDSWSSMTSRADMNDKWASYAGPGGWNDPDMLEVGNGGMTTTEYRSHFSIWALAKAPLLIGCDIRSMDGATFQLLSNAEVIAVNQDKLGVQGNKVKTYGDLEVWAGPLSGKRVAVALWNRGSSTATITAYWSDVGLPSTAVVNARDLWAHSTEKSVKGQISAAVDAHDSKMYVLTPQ
Chain of Bile acid receptor (Homo sapiens) (Q96RI1 whole entry, looked up): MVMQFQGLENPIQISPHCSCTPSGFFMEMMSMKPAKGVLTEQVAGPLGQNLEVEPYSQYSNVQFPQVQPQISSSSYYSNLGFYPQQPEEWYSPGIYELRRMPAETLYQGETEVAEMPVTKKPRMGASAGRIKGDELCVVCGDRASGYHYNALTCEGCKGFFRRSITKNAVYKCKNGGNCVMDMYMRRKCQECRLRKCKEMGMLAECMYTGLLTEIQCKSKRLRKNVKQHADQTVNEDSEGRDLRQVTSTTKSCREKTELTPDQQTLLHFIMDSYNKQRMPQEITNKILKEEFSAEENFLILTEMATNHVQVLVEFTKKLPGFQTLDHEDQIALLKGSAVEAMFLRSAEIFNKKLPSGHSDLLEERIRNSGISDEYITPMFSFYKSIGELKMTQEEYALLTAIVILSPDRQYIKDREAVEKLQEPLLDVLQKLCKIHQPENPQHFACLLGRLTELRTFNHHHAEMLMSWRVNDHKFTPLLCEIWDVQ

With `Cc1cc(O)c2c(c1)C(=O)c1cccc(O)c1C2=O`, in assay [1], the activation was -2.98% (inactive). Moreover, the Potency result in [2], in assay [3], in assay [4], in [5], in assay [6] and in [7] was “inactive” throughout. Further, the Potency entry in the assay with CRL-7250 is “inactive”. The activity change, negative = inhibition in [8] was -17%.

On to `CCN1C[C@H](C)n2c(c(O)c3c(=O)n(Cc4ccc(F)c(Cl)c4)nc(C(=O)NC)c32)C1=O`, for which the parasite growth, % of DMSO control in assay [9] was 43.2%. In assay [10], this compound displayed a parasite growth remaining, % of DMSO control (lower = more inhibition) of 55.9%. Besides, in assay [11], the parasite growth, % of control (lower = inhibition) was found to be 45.4%. The Potency entry (in [3]; in assay [4]; in [5]; in [6]; in the assay with CRL-7250) was “inactive” each time.

Regarding `CCC(c1ccc(O)cc1)C(CC)c1ccc(O)cc1` (configuration not stated), the Potency result (in assay [3]; in assay [4]; in assay [5]; in assay [7]; in the assay on CRL-7250) was “inactive” each time. The activity change, negative = inhibition in assay [8] is -63.9%. Moreover, the Potency in [12] is 30.4 µM (active).

Consider `O=C(O)CCCc1c[nH]c2ccccc12`, for which the activation in assay [1] is -2.14% (inactive). For the same compound, the Potency entry (in assay [3]; in assay [4]; in [5]; in assay [6]; in the assay with CRL-7250) was “inactive” throughout. Moreover, in assay [8], the activity change, negative = inhibition turned out to be 0.874%.

`O=[N+]([O-])c1ccc(-c2nc(-c3ccc(F)cc3)c(-c3ccncc3)[nH]2)cc1`: the result in [13], in [14] and in [16] was inactive. Besides, the Potency result (in [15]; in [3]; in [4]; in [5]; in [6]; in the assay with CRL-7250) was “inactive” in each case.

Turning to `CC(C(C)N1CC(=O)NC(=O)C1)N1CC(=O)NC(=O)C1` (configuration not stated), the Potency result (in assay [3]; in assay [4]; in [5]; in assay [6]; in the assay with CRL-7250) was “inactive” in each case. For the same compound, the activity change, negative = inhibition in assay [8] was -28.5%.

In [9], `c1coc(CNc2ncnc3nc[nH]c23)c1` had a parasite growth, % of DMSO control of 71.1%. Also, the parasite growth, % of control (lower = inhibition) in assay [11] came to 80%. Moreover, the Potency result (in [3]; in [4]; in assay [5]; in assay [6]; in assay [7]; in the assay with CRL-7250) was “inactive” throughout. The activity change, negative = inhibition in [8] is 0.628%.

In the case of `Nc1[nH]nc2nnc(-c3c(-c4ccccc4)nn4ccccc34)cc12`, the Potency entry (in [3]; in assay [4]; in assay [5]; in assay [6]; in [7]; in the assay with CRL-7250) was “inactive” in each case. In addition, in assay [8], the activity change, negative = inhibition was -11.3%.

`Cc1ccc(O)c(C(CCN(C(C)C)C(C)C)c2ccccc2)c1` (configuration not stated) showed a parasite growth remaining, % of DMSO control (lower = more inhibition) in [10] of 32%. The Potency entry (in assay [3]; in assay [4]; in assay [5]; in assay [6]; in [7]; with CRL-7250) was “inactive” throughout.

Consider `O=C(O)C(=O)Nc1cccc(C2=NN=N[N]2)c1`, for which, in [9], the parasite growth, % of DMSO control was 82.2%. The compound also yielded a parasite growth remaining, % of DMSO control (lower = more inhibition) in assay [10] of 99.9%. In addition, the parasite growth, % of control (lower = inhibition) in assay [11] was determined as 136%. The Potency entry (in assay [3]; in [4]; in assay [5]; in [6]; with CRL-7250) was “inactive” in each case.
